Measured values published in PubChem BioAssay.
Inconclusive results are not listed. Activity calls are given as the source filed them. Unless noted, how the calls were made is not given here.

How the values were obtained:
[1] = rapamycin-like changes in RPL19A-GFP expression – cell-based, S. cerevisiae, multiplex flow cytometry, primary screen (AID 1862; in the data active means percent of DMSO control GFP below about 86%;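 further: lower values mimic rapamycin by blocking the RPL19A rise seen in DMSO cells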); details: S. cerevisiae RPL19A-GFP strain, flow cytometry fluorescence, 3 h; at 10 µM; stronger effect = lower value
[2] = TOR pathway GLN3 branch reporter MEP2-GFP changes – S. cerevisiae, multiplex flow cytometry, primary screen (AID 1867;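 active means GFP response, as percent of the DMSO control, above the screen-wide mean plus 3 SD, about 139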;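 further: median GFP channel fluorescence of barcode-gated MEP2-GFP cells measured by flow cytometry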); details: S. cerevisiae MEP2-GFP strain, 3 h, at 10 µM, stronger effect = higher value
[3] = TOR pathway RTG branch CIT2 reporter changes – S. cerevisiae, GFP fusion, multiplex flow cytometry, primary screen (AID 1870;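 active means percent response above a set limit, the screen-wide mean plus 3 SD, cut at about 130% in these data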;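 further: barcoded CIT2-GFP strain pooled with four other GFP strains with rapamycin as positive control; median GFP fluorescence per well over plate mean of DMSO wells so 100% = DMSO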); details: S. cerevisiae CIT2-GFP expression, 3 h, at 10 µM, stronger effect = higher value
[4] = TOR pathway LAP4-GFP level changes – S. cerevisiae, multiplex flow cytometry, primary screen (AID 1873;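 active means GFP signal, as percent of the solvent control, above the screen mean plus 3 SD, about 149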); details: S. cerevisiae LAP4-GFP expression, 3 h, at 10 µM, stronger effect = higher value
[5] = yeast AGP1-GFP level changes, GLN3 branch – cell-based, multiplex flow cytometry, S. cerevisiae, primary screen (AID 1887;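 active means GFP signal above the screen-wide mean plus 3 SD, that is over about 124.5% of the solvent control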;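 further: AGP1-GFP fusion strain of S. cerevisiae within a five-strain barcoded multiplex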); details: 3 h, at 10 µM, stronger effect = higher value
[6] = reduced mouse 2C T cell binding to pMHC/ICAM-1 vesicles – MLPCN validation set, flow cytometry, LFA-1/ICAM-1 modulator project, pilot screen (AID 2523;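 active means response below a set limit, under 55% cells CD8-positive and vesicle-bound, and CD8 cells' 90th-percentile brightness under 279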;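 on vesicle binding response: mean PE anti-B7-1 fluorescence of CD8+ cells relative to row control; 100% = QL9-loaded vesicles with DMSO vehicle in the same plate row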); details: 2C mouse CD8+ T cells, at 7 µM, stronger effect = lower value; double positive events: measured here: CD8+/vesicle+ event percentage
[7] = molecular target: Integrin beta-1 (Homo sapiens) + Integrin alpha-4 (Homo sapiens) (UniProt P13612+P05556); test: alpha4beta1 integrin LIBS antibody binding reduction – U937 cells, HUTS-21 mAb, flow cytometry, validation set, VLA-4 allosteric modulator project, pilot screen (AID 2674;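 active means inhibition above 50%, about 3 SD of the validation set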;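 further: antibody binding induced by the VLA-4 ligand LDV present at three times its Kd; 0% = LDV ligand with antibody and no compound and 100% = antibody without LDV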); details: HUTS-21 LIBS mAb binding, at 6.7 µM, stronger effect = higher value
[8] = calorie-restriction mimetic ROS inhibitors, yeast – validation compound set, pilot screen (AID 2706;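 active means superoxide response below 65% of plate, a cut near 3 SD across the whole screen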;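 further: yeast exposed to compound for one week at 30 degrees C before staining; 100% = mean of all compound wells on the same plate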); details: S. cerevisiae aging, superoxide DHE fluorescence; at 10 µM; stronger effect = lower value
[9] = molecular target: Beta-adrenergic receptor kinase 1 (Homo sapiens) (UniProt P25098); test: GRK2 binders displacing RNA aptamer, biochemical, validation, human GRK2, bead flow cytometry (AID 488806;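 active means aptamer binding inhibition above 30%, about 3 SD of noise from non-fluorescent compounds; inactive means inhibition at or below 30%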); details: bead-bound GRK2, FAM-aptamer displacement, at 10 µM, stronger effect = higher value
[10] = molecular target: Beta-2 adrenergic receptor (Homo sapiens) (UniProt P07550); test: agonist-induced loss of surface beta2AR – cell-based, FAP fluorogen, flow cytometry, validation set, pilot screen (AID 504459;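 active means percent response above 42, roughly 3 SD of non-fluorescent test compounds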;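 further: agonist-driven loss of surface beta2AR via internalization measured by FAP dye flow cytometry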); details: Am2.2-beta2AR cells, at 10 µM, stronger effect = higher value
[11] = molecular target: AP-2 complex subunit beta (Homo sapiens) (UniProt P63010); test: beta-arrestin/AP2 interaction blockers – biochemical, validation set, GST-AP2 beads, flow cytometry, pilot screen (AID 504541;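 active means inhibition above 54%, about 3 SD of non-fluorescent compounds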;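 further: AP2 carries R879A mutation and is captured from E. coli lysate; bead-bound FITC arrestin peptide fluorescence measuring arrestin peptide binding to AP2; 0% = DMSO wells and 100% = excess unlabeled arrestin peptide control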); details: FITC arrestin peptide, at 10 µM, stronger effect = higher value
[12] = cytosolic pH regulators acting via V-ATPase – S. cerevisiae, pHLuorin, HTS validation (AID 504600; in the data active means response above about 15%;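 further: plate controls were DMSO for no effect and reference compound for full effect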); details: V-ATPase proton transport, at 10 µM, stronger effect = higher value
[13] = test system: anti-desmoglein-3 scFv antibody binding to human DSG3; test: blockers of pathogenic pemphigus antibody–desmoglein-3 binding – biochemical, validation compound set, bead-based, flow cytometry, pilot screen (AID 588368;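 active means binding below the plate cutoff, the plate median minus 3 SD, with a reading above zero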;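 further: signal is the median channel fluorescence of bead-bound GFP antibody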); details: Protein G beads, DSG3-Fc, scFv-GFP binding, at 10 µM, stronger effect = lower value
[14] = test system: Botulinum neurotoxin type F light chain protease (Clostridium botulinum); test: Clostridium botulinum type F light chain protease inhibitors, microsphere substrate cleavage, validation (AID 588459); details: multiplex microsphere protease substrate cleavage assay, flow cytometry; at 10 µM; stronger effect = higher value
[15] = molecular target: Botulinum neurotoxin type A (Clostridium botulinum) (UniProt P0DPI0); test: BoNT/A light chain protease inhibitors, biochemical, multiplex microsphere flow cytometry, validation set (AID 588460); details: at 10 µM, stronger effect = higher value
[16] = molecular target: Lethal factor (Bacillus anthracis) (UniProt P15917); test: Bacillus anthracis lethal factor inhibition, microsphere flow cytometry protease assay, validation at 10 µM (AID 588461); details: multiplex microsphere protease cleavage assay, stronger effect = higher value
[17] = Nile Red efflux blockade in pump-expressing yeast – validation compound set, multiplex, phenotypic, pilot screen (AID 588506;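 active means efflux inhibition above 0.42, the validation set average plus 4 SD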;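 further: Nile Red retained in cells so higher fluorescence means more efflux inhibition; 0 = negative control wells and 1 = enniatin B 25 µM full block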); details: S. cerevisiae pump-expressing triplex, Nile Red efflux flow cytometry; at 10 µM; stronger effect = higher value
[18] = molecular target: ATP-binding cassette sub-family B member 6 (Homo sapiens) (UniProt Q9NP58); test: blockers of ABCB6-driven porphyrin uptake – K562-ABCB6 cells, flow cytometry, validation set, pilot screen (AID 588550;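 active means inhibition above the screen-wide mean plus 3 SD, about 51%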;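 further: 0% = DMSO wells and 100% = benzethonium chloride 70 µM positive control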); details: K562-ABCB6 porphyrin accumulation, 1 h, at 10 µM, stronger effect = higher value
[19] = AML differentiation inducers, ER-HoxA9 marrow cells – cell-based, GFP/MAC1 double positive, flow cytometry, validation set, primary screen (AID 588685;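 active means differentiation response of at least 50%, scaled between solvent and reference control, from cells with both markers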;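 further: compound exposure lasts four days before antibody staining and flow analysis; 0% = DMSO wells and 100% = 5 µM fulvestrant positive control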); details: stronger effect = higher value

ATP-binding cassette sub-family B member 6 (Homo sapiens), sequence (Q9NP58 whole entry, looked up): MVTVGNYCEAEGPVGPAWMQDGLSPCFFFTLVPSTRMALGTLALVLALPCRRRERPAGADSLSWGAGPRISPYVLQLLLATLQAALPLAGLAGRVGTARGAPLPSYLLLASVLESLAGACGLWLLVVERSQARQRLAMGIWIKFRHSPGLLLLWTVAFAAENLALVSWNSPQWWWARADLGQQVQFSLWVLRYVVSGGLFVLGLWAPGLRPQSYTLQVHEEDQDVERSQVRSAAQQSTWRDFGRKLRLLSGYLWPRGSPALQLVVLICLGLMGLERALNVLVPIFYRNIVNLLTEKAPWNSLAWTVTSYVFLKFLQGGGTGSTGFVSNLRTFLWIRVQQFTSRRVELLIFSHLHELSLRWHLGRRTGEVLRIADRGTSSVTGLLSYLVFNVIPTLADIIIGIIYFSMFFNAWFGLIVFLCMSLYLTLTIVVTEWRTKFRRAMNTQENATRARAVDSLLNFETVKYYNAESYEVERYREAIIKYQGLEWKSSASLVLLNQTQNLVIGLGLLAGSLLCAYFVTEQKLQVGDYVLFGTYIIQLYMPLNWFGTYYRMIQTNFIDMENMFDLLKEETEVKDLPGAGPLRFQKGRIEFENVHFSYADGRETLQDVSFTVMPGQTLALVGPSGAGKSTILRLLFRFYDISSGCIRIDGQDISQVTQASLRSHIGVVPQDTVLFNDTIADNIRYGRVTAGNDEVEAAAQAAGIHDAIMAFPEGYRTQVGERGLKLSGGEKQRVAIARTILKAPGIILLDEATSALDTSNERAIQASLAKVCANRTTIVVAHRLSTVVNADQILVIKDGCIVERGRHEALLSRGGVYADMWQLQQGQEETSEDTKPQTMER
Integrin beta-1 (Homo sapiens) + Integrin alpha-4 (Homo sapiens), sequence (P05556 whole entry, looked up): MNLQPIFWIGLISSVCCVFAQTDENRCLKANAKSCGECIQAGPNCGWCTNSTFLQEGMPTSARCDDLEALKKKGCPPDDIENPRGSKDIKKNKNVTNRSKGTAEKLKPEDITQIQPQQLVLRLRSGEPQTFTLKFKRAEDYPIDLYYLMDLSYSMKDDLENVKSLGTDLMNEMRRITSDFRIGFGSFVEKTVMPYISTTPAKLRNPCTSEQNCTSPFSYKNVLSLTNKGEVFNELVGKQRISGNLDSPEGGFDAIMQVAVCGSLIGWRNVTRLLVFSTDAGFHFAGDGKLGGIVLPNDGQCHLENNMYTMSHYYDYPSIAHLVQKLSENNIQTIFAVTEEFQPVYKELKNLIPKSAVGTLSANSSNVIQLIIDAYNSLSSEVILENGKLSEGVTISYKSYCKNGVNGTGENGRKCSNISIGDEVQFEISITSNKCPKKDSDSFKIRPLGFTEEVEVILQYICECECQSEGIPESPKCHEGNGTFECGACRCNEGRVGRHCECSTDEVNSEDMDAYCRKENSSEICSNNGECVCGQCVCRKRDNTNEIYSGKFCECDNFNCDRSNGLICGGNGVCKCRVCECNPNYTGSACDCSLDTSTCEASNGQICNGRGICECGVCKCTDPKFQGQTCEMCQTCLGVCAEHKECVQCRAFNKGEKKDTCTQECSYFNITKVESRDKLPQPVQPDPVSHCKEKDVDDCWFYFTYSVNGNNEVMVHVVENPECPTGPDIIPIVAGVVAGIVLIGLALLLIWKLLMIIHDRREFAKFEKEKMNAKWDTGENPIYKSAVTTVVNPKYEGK
Integrin beta-1 (Homo sapiens) + Integrin alpha-4 (Homo sapiens), sequence (P13612 whole entry, looked up): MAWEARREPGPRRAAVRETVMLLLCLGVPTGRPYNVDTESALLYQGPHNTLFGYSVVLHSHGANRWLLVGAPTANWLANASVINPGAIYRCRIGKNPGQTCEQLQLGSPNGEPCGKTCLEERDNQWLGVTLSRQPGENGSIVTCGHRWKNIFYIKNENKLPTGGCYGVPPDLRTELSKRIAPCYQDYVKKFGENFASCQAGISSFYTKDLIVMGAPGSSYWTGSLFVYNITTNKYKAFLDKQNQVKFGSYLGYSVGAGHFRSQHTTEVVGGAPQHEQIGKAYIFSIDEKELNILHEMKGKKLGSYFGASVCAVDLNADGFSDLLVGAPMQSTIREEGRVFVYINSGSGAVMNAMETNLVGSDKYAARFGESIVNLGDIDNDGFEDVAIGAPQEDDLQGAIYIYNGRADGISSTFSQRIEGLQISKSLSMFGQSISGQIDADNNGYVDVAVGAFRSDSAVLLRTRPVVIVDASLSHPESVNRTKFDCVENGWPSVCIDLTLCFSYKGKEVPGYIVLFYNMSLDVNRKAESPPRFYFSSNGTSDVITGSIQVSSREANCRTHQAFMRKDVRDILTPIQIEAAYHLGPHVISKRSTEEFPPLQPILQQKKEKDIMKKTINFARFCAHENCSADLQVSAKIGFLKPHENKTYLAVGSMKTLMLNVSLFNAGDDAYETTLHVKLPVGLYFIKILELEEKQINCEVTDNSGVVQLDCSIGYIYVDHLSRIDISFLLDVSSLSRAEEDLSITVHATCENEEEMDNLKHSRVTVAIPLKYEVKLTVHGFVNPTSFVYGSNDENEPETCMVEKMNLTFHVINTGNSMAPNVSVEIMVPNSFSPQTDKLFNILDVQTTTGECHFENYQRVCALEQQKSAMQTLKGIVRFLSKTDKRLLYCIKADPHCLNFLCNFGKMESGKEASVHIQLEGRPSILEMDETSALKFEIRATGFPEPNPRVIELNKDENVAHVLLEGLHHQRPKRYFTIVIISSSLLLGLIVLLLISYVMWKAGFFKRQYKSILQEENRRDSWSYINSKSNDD
Beta-2 adrenergic receptor (Homo sapiens), sequence (P07550 whole entry, looked up): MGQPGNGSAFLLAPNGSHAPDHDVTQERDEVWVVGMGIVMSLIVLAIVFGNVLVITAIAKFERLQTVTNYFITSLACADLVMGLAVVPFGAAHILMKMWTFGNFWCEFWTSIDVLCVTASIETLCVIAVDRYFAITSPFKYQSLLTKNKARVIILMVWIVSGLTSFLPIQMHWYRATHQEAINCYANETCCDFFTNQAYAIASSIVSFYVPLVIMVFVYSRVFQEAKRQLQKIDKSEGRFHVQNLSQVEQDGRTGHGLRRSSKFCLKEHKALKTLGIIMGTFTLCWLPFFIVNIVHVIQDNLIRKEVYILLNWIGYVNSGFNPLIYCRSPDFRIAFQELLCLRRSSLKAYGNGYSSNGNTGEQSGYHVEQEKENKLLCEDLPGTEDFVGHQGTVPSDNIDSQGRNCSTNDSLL
Beta-adrenergic receptor kinase 1 (Homo sapiens), sequence (P25098 whole entry, looked up): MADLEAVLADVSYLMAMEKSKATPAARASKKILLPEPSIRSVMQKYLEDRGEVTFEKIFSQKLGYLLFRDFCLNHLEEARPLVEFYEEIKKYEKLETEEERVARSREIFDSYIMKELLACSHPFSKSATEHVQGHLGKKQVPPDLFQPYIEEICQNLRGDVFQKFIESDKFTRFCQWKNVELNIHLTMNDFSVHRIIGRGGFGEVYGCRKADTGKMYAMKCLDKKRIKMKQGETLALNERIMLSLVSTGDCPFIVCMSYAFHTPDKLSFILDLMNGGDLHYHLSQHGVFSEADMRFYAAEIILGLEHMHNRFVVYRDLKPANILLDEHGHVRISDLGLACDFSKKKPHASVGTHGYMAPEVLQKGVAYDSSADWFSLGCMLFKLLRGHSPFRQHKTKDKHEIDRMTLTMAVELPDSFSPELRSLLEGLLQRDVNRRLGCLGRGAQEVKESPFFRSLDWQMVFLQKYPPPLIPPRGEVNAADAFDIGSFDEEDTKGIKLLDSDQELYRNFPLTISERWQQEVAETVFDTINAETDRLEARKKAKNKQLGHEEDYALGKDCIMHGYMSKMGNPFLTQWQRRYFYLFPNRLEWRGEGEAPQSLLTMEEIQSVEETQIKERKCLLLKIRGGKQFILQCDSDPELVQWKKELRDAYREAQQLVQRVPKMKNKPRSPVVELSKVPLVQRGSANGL
Botulinum neurotoxin type A (Clostridium botulinum), sequence (P0DPI0 whole entry, looked up): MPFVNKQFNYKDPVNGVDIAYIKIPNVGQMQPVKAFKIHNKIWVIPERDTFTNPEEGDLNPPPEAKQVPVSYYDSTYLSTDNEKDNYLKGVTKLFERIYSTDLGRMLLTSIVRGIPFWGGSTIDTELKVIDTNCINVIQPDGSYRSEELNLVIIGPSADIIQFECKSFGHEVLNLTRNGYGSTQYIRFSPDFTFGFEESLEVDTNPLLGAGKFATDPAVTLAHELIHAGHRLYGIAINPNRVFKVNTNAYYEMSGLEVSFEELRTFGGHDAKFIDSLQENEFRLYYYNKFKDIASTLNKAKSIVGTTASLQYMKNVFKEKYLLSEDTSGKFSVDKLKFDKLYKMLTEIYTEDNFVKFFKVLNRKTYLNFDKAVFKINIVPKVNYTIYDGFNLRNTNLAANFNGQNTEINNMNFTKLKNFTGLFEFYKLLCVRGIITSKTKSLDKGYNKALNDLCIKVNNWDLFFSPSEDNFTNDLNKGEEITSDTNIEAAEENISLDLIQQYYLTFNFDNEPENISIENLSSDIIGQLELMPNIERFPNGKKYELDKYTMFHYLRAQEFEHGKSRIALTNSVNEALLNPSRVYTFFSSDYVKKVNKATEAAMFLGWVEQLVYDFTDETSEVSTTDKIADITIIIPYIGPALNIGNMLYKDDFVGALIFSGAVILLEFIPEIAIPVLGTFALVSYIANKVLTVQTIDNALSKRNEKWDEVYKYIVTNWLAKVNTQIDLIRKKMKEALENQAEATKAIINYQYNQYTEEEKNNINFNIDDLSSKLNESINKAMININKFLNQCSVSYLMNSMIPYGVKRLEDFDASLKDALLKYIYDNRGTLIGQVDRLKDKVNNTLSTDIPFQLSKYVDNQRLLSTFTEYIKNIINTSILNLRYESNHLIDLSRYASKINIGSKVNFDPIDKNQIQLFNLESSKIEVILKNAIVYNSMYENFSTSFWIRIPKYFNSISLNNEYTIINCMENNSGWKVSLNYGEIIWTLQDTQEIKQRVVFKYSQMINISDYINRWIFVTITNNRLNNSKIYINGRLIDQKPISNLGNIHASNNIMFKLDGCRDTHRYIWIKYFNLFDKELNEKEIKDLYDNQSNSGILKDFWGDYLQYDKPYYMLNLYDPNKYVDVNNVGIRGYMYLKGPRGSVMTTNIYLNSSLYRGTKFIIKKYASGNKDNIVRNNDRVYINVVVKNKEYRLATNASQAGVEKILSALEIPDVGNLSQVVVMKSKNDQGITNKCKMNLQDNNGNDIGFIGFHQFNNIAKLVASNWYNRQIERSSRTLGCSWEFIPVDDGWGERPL

With `CC(C)C(=O)Nc1ccc(S(=O)(=O)N2CC3CC(C2)c2cccc(=O)n2C3)cc1` (stereo not given) the percent of DMSO control GFP [1] was 97.4% (inactive), the GFP response vs DMSO [2] was 95.2% (inactive) and the percent response of DMSO control [3] was 104% (inactive). For the same compound, the GFP response vs DMSO [4] was 86.3% (inactive), the GFP response, % of DMSO [5] was 93.1% (inactive) and the double positive events [6] was 58.5%. For the same compound, the vesicle binding response [6] was 184% (inactive), the inhibition [7] was -5.89% (inactive) and the superoxide response (% of plate) [8] was 106% (inactive). The aptamer binding inhibition [9] was 3% (inactive), the response [10] was -5.34% (inactive) and the inhibition [11] was 10.6% (inactive). For the same compound, the response [12] was -0.52% (inactive), the binding (% of control) [13] was 100% (inactive) and the inhibition [14] was 4.8% (inactive). The inhibition [15] was 0.5% (inactive), the inhibition [16] was 0.3% (inactive) and the efflux inhibition (fraction of control) [17] was -0.24 (inactive). The inhibition [18] was 2% (inactive) and the differentiation response [19] was 13.6% (inactive).
In the case of `OC(c1ccccc1)(c1ccccc1)C1CCNCC1`, the percent of DMSO control GFP [1] is reported as 99.4% (inactive), the GFP response vs DMSO [2] is reported as 110% (inactive) and the percent response of DMSO control [3] is reported as 104% (inactive). The GFP response vs DMSO [4] was 85.3% (inactive), the GFP response, % of DMSO [5] was 103% (inactive) and the double positive events [6] was 73.3%. For the same compound, the vesicle binding response [6] was 322% (inactive), the inhibition [7] was -5.18% (inactive) and the superoxide response (% of plate) [8] was 94.6% (inactive). For the same compound, the aptamer binding inhibition [9] was 12% (inactive), the response [10] was 6.3% (inactive) and the inhibition [11] was 2.73% (inactive). For the same compound, the response [12] was 10.3% (inactive), the binding (% of control) [13] was 106% (inactive) and the inhibition [14] was 4.1% (inactive). The inhibition [15] was 1.1% (inactive), the inhibition [16] was 4.1% (inactive) and the efflux inhibition (fraction of control) [17] was 0.05 (inactive). The inhibition [18] was 12% (inactive) and the differentiation response [19] was 2.46% (inactive).
With `O=C1CCCC2=C1C(c1cccnc1)Nc1ccccc1N2` (stereo not given) the percent of DMSO control GFP [1] was 105% (inactive), the GFP response vs DMSO [2] was 95.1% (inactive) and the percent response of DMSO control [3] was 121% (inactive). For the same compound, the GFP response vs DMSO [4] was 89.4% (inactive), the GFP response, % of DMSO [5] was 107% (inactive) and the double positive events [6] was 64.4%. For the same compound, the vesicle binding response [6] was 211% (inactive), the inhibition [7] was -5.64% (inactive) and the superoxide response (% of plate) [8] was 98% (inactive). For the same compound, the aptamer binding inhibition [9] was -2% (inactive), the response [10] was -5.46% (inactive) and the inhibition [11] was -4.18% (inactive). For the same compound, the response [12] was -6.46% (inactive), the binding (% of control) [13] was 99.8% (inactive) and the inhibition [14] was 0.4% (inactive). For the same compound, the inhibition [15] was -2.1% (inactive), the inhibition [16] was -4% (inactive) and the efflux inhibition (fraction of control) [17] was -0.07 (inactive). For the same compound, the inhibition [18] was -9% (inactive) and the differentiation response [19] was -4.64% (inactive).
With `OCc1cnc[nH]1` the percent of DMSO control GFP [1] was 103% (inactive), the GFP response vs DMSO [2] was 109% (inactive) and the percent response of DMSO control [3] was 98.9% (inactive). The GFP response vs DMSO [4] was 101% (inactive), the GFP response, % of DMSO [5] was 99.4% (inactive) and the double positive events [6] was 62.2%. The vesicle binding response [6] was 4490% (inactive), the inhibition [7] was 11% (inactive) and the superoxide response (% of plate) [8] was 104% (inactive). The aptamer binding inhibition [9] was 0% (inactive), the response [10] was -1.18% (inactive) and the inhibition [11] was 3.29% (inactive). For the same compound, the response [12] was 1.03% (inactive), the binding (% of control) [13] was 97.4% (inactive) and the inhibition [14] was 0.1% (inactive). For the same compound, the inhibition [15] was -0.3% (inactive), the inhibition [16] was 1.2% (inactive) and the efflux inhibition (fraction of control) [17] was -0.01 (inactive). The inhibition [18] was -11% (inactive) and the differentiation response [19] was -10.5% (inactive).
In the case of `O=c1[nH]c(=S)n(-c2ccccc2)c(O)c1/C=N/N1CCCCC1c1cccnc1` (stereo not given), the percent of DMSO control GFP [1] is reported as 101% (inactive), the GFP response vs DMSO [2] is reported as 100% (inactive) and the percent response of DMSO control [3] is reported as 90.8% (inactive). The GFP response vs DMSO [4] was 84.8% (inactive), the GFP response, % of DMSO [5] was 93% (inactive) and the double positive events [6] was 64%. For the same compound, the vesicle binding response [6] was 885% (inactive), the inhibition [7] was -37.8% (inactive) and the superoxide response (% of plate) [8] was 100% (inactive). The aptamer binding inhibition [9] was 4% (inactive), the response [10] was 0.69% (inactive) and the inhibition [11] was 1.04% (inactive). The response [12] was 4.77% (inactive), the binding (% of control) [13] was 100% (inactive) and the inhibition [14] was -0.8% (inactive). For the same compound, the inhibition [15] was 0.8% (inactive), the inhibition [16] was -6.8% (inactive) and the efflux inhibition (fraction of control) [17] was -0.04 (inactive). For the same compound, the inhibition [18] was 0% (inactive) and the differentiation response [19] was 4.15% (inactive).
In the case of `CN1C2CCC1CC(OC(=O)c1ccc(Cl)cc1)C2` (stereo not given), the percent of DMSO control GFP [1] is reported as 99.9% (inactive), the GFP response vs DMSO [2] is reported as 98.5% (inactive) and the percent response of DMSO control [3] is reported as 98.6% (inactive). For the same compound, the GFP response vs DMSO [4] was 119% (inactive), the GFP response, % of DMSO [5] was 108% (inactive) and the double positive events [6] was 62.2%. For the same compound, the vesicle binding response [6] was 228% (inactive), the inhibition [7] was 11.9% (inactive) and the superoxide response (% of plate) [8] was 99.6% (inactive). For the same compound, the aptamer binding inhibition [9] was -1% (inactive), the response [10] was -2.49% (inactive) and the inhibition [11] was -3.16% (inactive). The response [12] was 2.46% (inactive), the binding (% of control) [13] was 99.5% (inactive) and the inhibition [14] was 0% (inactive). For the same compound, the inhibition [15] was -1.9% (inactive), the inhibition [16] was -2.9% (inactive) and the efflux inhibition (fraction of control) [17] was -0.03 (inactive). The inhibition [18] was 4% (inactive) and the differentiation response [19] was -13.6% (inactive).
For `CC(C)(C)C(O)C(Oc1ccc(Cl)cc1)n1cncn1` (stereo not given), the percent of DMSO control GFP [1] was 105% (inactive), the GFP response vs DMSO [2] was 107% (inactive) and the percent response of DMSO control [3] was 106% (inactive). For the same compound, the GFP response vs DMSO [4] was 121% (inactive), the GFP response, % of DMSO [5] was 115% (inactive) and the double positive events [6] was 62%. The vesicle binding response [6] was 218% (inactive), the inhibition [7] was 1.44% (inactive) and the superoxide response (% of plate) [8] was 277% (inactive). The aptamer binding inhibition [9] was 2% (inactive), the response [10] was -29.1% (inactive) and the inhibition [11] was 7.17% (inactive). For the same compound, the response [12] was -0.61% (inactive), the binding (% of control) [13] was 100% (inactive) and the inhibition [14] was -0.4% (inactive). For the same compound, the inhibition [15] was 0% (inactive), the inhibition [16] was -4.4% (inactive) and the efflux inhibition (fraction of control) [17] was -0.04 (inactive). For the same compound, the inhibition [18] was 4% (inactive) and the differentiation response [19] was 6.83% (inactive).
